From PubChem BioAssay
Compounds with a hit are over-represented: about 7.3% of the library has one in this group of screens.
AmpC no deterg = qHTS Inhibitors of AmpC Beta-Lactamase (assay without detergent) | AmpC nitrocefin hydrolysis, absorbance 480 nm, 0.0001% Triton | Potency, µM (titrated, usually from 57.1 µM), inactives show at the highest dose activity change, negative = inhibition, usual class: inhibitors | 330,000 compounds, 0.52% hits | AID 485341, 2010;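 also: potency is read from the fitted curve at half-maximal effect; plate controls were no compound for no effect and no enzyme for full effect; nearly all actives have a fitted effect of over 20% in size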
Target sequence (P00811 whole entry, looked up): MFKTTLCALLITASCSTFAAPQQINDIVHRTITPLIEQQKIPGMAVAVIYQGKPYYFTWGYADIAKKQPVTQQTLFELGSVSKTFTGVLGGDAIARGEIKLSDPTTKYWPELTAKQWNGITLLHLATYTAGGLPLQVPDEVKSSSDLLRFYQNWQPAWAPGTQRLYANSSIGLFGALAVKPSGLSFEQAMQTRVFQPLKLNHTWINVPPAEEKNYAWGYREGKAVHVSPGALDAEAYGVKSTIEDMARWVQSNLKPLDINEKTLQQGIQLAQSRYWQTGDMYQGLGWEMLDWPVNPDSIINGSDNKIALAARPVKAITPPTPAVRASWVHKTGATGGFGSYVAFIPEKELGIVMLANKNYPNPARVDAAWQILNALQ
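AmpC (5.3 nM in the dispensed reagent) in 20 mM phosphate pH 7.0 with 0.01% (detergent screen) or 0.0001% Triton X-100 was preincubated with compounds for 15 min at room temperature. Nitrocefin was then added from an 800 uM solution, and hydrolysis was followed at 480 nm.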
AmpC detergent = qHTS Inhibitors of AmpC Beta-Lactamase (assay with detergent). AmpC hydrolysis of nitrocefin, absorbance 480 nm, 0.01% Triton. AID 485294, 2010. 370,000 compounds, 0.041% hits. Potency, µM (series often up to 114 µM), for the others: top-dose activity change, negative = inhibition, hits mostly inhibitors;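 also: potency is read from the fitted curve at half-maximal effect; 0% = no-compound wells and -100% = no-enzyme wells; nearly all actives have a fitted effect of over 25% in size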
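AmpC (5.3 nM in the dispensed reagent) in 20 mM phosphate pH 7.0 with 0.01% (detergent screen) or 0.0001% Triton X-100 was preincubated with compounds for 15 min at room temperature. Nitrocefin was then added from an 800 uM solution, and hydrolysis was followed at 480 nm.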
FMDV antiviral = High Throughput Screening for Foot and Mouth Disease Virus Antivirals. 410,000 compounds, 1.2% hits. Potency, µM (doses to about 57.9 µM), without a hit: at the highest dose activity change, negative = inhibition, hits mostly inhibitors. AID 1159524, 2015. FMDV antiviral cell-based qHTS; calls by dose curve; tested in HEK293T cells; also: read-out not given here; potency is read from the fitted curve at half-maximal effect; nearly all actives have a fitted effect of over 45% in size
HCMV antiviral = qHTS Assay for inhibitors of the human cytomegalovirus (HCMV); 410,000 compounds, 4.5% hits; HFF cells, HCMV-luciferase reporter, 72 h; hits give low values; activity change, negative = inhibition, % at 57.5 µM; in the data active = activity change below about -60%; inconclusive = no clear call, values can overlap the other calls; inactive = above about -39%
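HFF cells seeded 16 h at 37C, treated with compounds, infected with luciferase-reporter HCMV at MOI 1 PFU/cell; luciferase read at 72 h post infection, normalized to buffer-only and Salinomycin controls.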
HCV inhibitor = qHTS Assay for Inhibitors of Hepatitis C Virus (HCV); Potency, µM (series often up to 41.8 µM), without a hit: at the top dose activity change, negative = inhibition, actives largely listed as inhibitors; AID 651820, 2012; Huh7.5.1 HCVcc-Cre infection, luciferase reporter, 44 h; 340,000 compounds, 3.4% hits; also: potency is read from the fitted curve at half-maximal effect
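Compounds are dispensed onto cells plated 4 h earlier at 1,000 per well, with HCVcc-Cre virus (about 0.5 moi) added next. Following 44 h of culture, luminescent signal is measured for 15 sec after 15 min with substrate at room temperature.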
* hit, by the source's call. Unless noted, calls follow the shape of the dose curve; as a rule, active = well fitted curve in the direction sought with a large enough effect; inconclusive = small, poorly fitted or top-dose-only effect, or another doubt; inactive = no such curve, though single readings can be large; an effect the other way counts as inactive or inconclusive. Unless noted, % is scaled to controls: 0 for no effect and ±100 for the full control effect.

N#CC1=C2N=C(N)c3ccccc3N2C2=C(C(=O)CCC2)C1c1ccc(F)cc1 (centres undefined) was read as AmpC no deterg -30.3%, AmpC detergent 4.4%, FMDV antiviral -10.3%, HCMV antiviral -17.6 and HCV inhibitor 12.6µM*.
For CCOC(=O)N1CCN(C(=O)C2CC(c3cc(OC)ccc3OC)=NO2)CC1 (centres undefined) the results were AmpC no deterg 29.8%, AmpC detergent -5.2%, FMDV antiviral 12.2%, HCMV antiviral 7.5 and HCV inhibitor -5.9%.
For Cc1nc(Cc2ccccc2)sc1CC#N the results were FMDV antiviral -0.9%, HCMV antiviral 6.7 and HCV inhibitor 1.3%.
For OCC1OC(Oc2c[nH]c3ccccc23)C(O)C(O)C1O (centres undefined) the results were AmpC no deterg -13.9%, AmpC detergent -7.9%, FMDV antiviral -24.1%, HCMV antiviral -97.6* and HCV inhibitor 17.6%.
Screening COc1ccc(NC(=O)c2cc(-c3ccc(C)o3)nc3ccccc23)c(OC)c1 returned FMDV antiviral 15.4%, HCMV antiviral -18.6 and HCV inhibitor 10µM*.
CCCCNc1cccc2c1S(=O)(=O)N[C@@H](Cc1ccccc1)CO2 was read as HCMV antiviral -3.4.
Cc1cccc(NC(=S)/N=C(\N)Nc2nc(C)c3ccccc3n2)c1 was read as AmpC no deterg -33.0%, AmpC detergent 0.0%, FMDV antiviral -9.1%, HCMV antiviral inconclusive and HCV inhibitor 3.98µM*.
CCOC(=O)N1CCC(Nc2c(NCCCOC)c(=O)c2=O)CC1 was read as AmpC no deterg 0.251µM*, AmpC detergent 0.1%, FMDV antiviral -22.2%, HCMV antiviral 12.4 and HCV inhibitor 4.7%.
`COc1cc(-c2nc3c[n+](CC(=O)c4ccccc4)ccc3n2C)cc(OC)c1OC` gave AmpC no deterg -8.9%, AmpC detergent -12.5%, FMDV antiviral -20.4%, HCMV antiviral 35.5 and HCV inhibitor 25.2%.
Screening COC(=O)/C(=C/c1cccnc1)NC(=O)c1ccccc1 returned AmpC no deterg -11.5%, AmpC detergent -5.9%, FMDV antiviral -15.9%, HCMV antiviral 32.6 and HCV inhibitor 5.6%.
Screening CC(C)(C)NC(=O)C(c1c[nH]c2ccccc12)N(C(=O)Cn1nnc(-c2ccc(F)cc2)n1)c1cccc(O)c1 (centres undefined) returned AmpC no deterg 6.3%, AmpC detergent -6.3%, FMDV antiviral inconclusive, HCMV antiviral -20.3 and HCV inhibitor 10µM*.
For CCn1c(CNC(=O)c2ccc(OC)cc2)nnc1SCC(=O)Nc1cccc(C)c1 the results were AmpC detergent inconclusive, FMDV antiviral -8.6% and HCMV antiviral 19.5.
For N#CCC(CNc1ncc(C(F)(F)F)cc1Cl)OC(=O)c1ccc(Cl)cc1 (centres undefined) the results were AmpC no deterg 83.2%, AmpC detergent -5.1%, HCMV antiviral -62.5* and HCV inhibitor inconclusive.
O=[N+]([O-])c1ccc(Oc2ccc(F)cc2)c2ccncc12 was read as AmpC no deterg -26.4%, AmpC detergent 0.5%, FMDV antiviral inconclusive, HCMV antiviral -68.2* and HCV inhibitor inconclusive.
`COc1ccccc1/C=N/NC(=O)c1ccccc1Cl` gave AmpC no deterg -25.9%, AmpC detergent 5.3%, FMDV antiviral 29.2%, HCMV antiviral -16.5 and HCV inhibitor -4.8%.
Screening Cc1cccc(NC(=O)c2sc3nc4c(cc3c2N)CCCCCC4)c1C returned AmpC detergent -5.1%, FMDV antiviral -24.7% and HCMV antiviral -82.0*.
For CN(Cc1ccc(Cl)c(Cl)c1)C(=O)c1cccc(S(=O)(=O)N2CCN(Cc3ccccc3)CC2)c1 the results were AmpC no deterg 112.2%, AmpC detergent -5.3%, FMDV antiviral -20.8%, HCMV antiviral 0.0 and HCV inhibitor 10µM*.
Screening O=C(CNC(=O)c1n[nH]c2ccccc12)Nc1ccc(F)c(F)c1F returned AmpC no deterg -49.1%, FMDV antiviral -7.5%, HCMV antiviral 0.1 and HCV inhibitor 32.0%.
For CC1CCCCN1CCCNC(=O)c1ccc2c(c1)NC(=O)CN2C (centres undefined) the results were FMDV antiviral -6.4% and HCMV antiviral 4.6.
CC(=O)c1nccs1 was read as AmpC no deterg 0.8%, AmpC detergent 2.7%, FMDV antiviral 0.0% and HCV inhibitor -5.8%.
For Cc1nc([N+](=O)[O-])cn1CC(Cl)Cn1cc([N+](=O)[O-])nc1C the results were HCMV antiviral -3.2.
For O=C(C1CC1)N1CCc2cc(S(=O)(=O)N3CCCc4ccccc43)ccc21 the results were AmpC no deterg -7.6%, AmpC detergent -5.8%, FMDV antiviral 0.0%, HCMV antiviral -68.4* and HCV inhibitor -6.1%.
`Cc1ccc(-c2noc(C3CCCN(C(=O)c4c(F)cccc4F)C3)n2)cc1` (centres undefined) gave AmpC no deterg 51.4%, AmpC detergent -9.0%, FMDV antiviral -26.7% and HCMV antiviral inconclusive.
Cc1c(Br)c([N+](=O)[O-])nn1CC(=O)NC1CCCCCC1 was read as AmpC no deterg -19.1%, AmpC detergent 0.7%, FMDV antiviral -7.8%, HCMV antiviral inconclusive and HCV inhibitor -4.1%.
`CC(C(=O)NC1CCCC1)N1CCN(S(=O)(=O)c2ccc(C(C)(C)C)cc2)CC1` (centres undefined) gave AmpC no deterg -4.8%, AmpC detergent 2.7%, FMDV antiviral -26.5%, HCMV antiviral -17.2 and HCV inhibitor 11.4%.
Screening CCOc1ccc(CCNC(=O)c2cc3sc(Cl)cc3n2C)cc1OCC returned AmpC no deterg 37.1%, AmpC detergent -2.6%, FMDV antiviral -16.2%, HCMV antiviral -9.5 and HCV inhibitor 7.08µM*.
For COc1ccc(NC(C)=O)cc1NC(=O)c1cccc(S(=O)(=O)N2CCN(Cc3ccccc3)CC2)c1 the results were AmpC no deterg 177.5%, AmpC detergent -4.6%, FMDV antiviral -16.6%, HCMV antiviral -14.6 and HCV inhibitor -23.7%.
Screening Cc1ccc(S(=O)(=O)c2nnn3c2nc(NCCc2ccccc2)c2sccc23)cc1 returned AmpC detergent 14.0%, FMDV antiviral -12.5% and HCMV antiviral -65.3*.
